Data: PubChem BioAssay AID743279 (National Center for Advancing Translational Sciences (NCATS), 2014)
Out of some 360,000 compounds screened, about 17,000 (4.7%) were called active. Not shown: some 5% with an inconclusive outcome. This is one part of a sample in which actives are shown more often than they occur. Cut-off read from the data, not from the text of the source: active = activity change below about -50%; inconclusive = mostly about -30% to -49%; inactive = weaker than that.

Assay: qHTS for Inhibitors of Inflammasome Signaling: IL-1-beta AlphaLISA Primary Screen
Settings: THP-1 LPS/ATP IL-1B secretion, 16 h, at 57.5 µM, hits give low values
Description: Inflammasomes are a set of intracellular multi-protein complexes that enable autocatalytic activation of inflammatory caspases and drive the innate immune response to counter harmful agents. […] A qHTS assay, based on AlphaLISA technology, was developed to screen the Molecular Libraries Small Molecule Repository (MLSMR) to look for novel inflammasome inhibitors. The assay detects IL-1B using AlphaLISA anti-IL-1B acceptor and donor beads. A decreased emission signal, indicating reduced IL-1B secretion, is the desired outcome for this assay. NIH Chemical Genomics Center [NCGC] NIH Molecular Libraries Probe Centers Network [MLPCN] MLPCN Grant: MH095513 Assay Provider: Shyam Biswal Ph.D., Johns Hopkins University Immunity. 2012 Jul 27;37(1):85-95. PMID: 22819042 [2] Curr Pharm Des. 2012;18(16):2320-8. PMID: 22390695
Three microliters containing 3000 THP-1 cells were dispensed into the wells of solid, white, tissue culture treated Greiner 1,536-well plates. Library compounds and positive control, Glyburide, were pin-transferred (23 nL) by a Kalypsys pin-tool equipped with a 1,536-pin array, resulting in final compound concentration ranges of 2.5 nM to 57.5 uM. After 1 hr of cell culture incubation (37 °C, 5% CO2), 1 microL of 1 microg/mL lipopolysaccharide (250 ng/mL, final) and 5 mM ATP (1.25 mM, final) were added to stimulate the cells. After 16 hr of cell culture incubation with the compounds, 1.5 uL of anti-IL-1B acceptor beads (6 ug/mL, final) and biotinylated antibody (0.6 nM, final) were added to the plate, followed by a 1 hr incubation at ambient temperature. To detect the secreted IL-1B, 1.5 uL of AlphaLISA SA-Donor beads (24 ug/mL, final) were added, followed by 30 min of incubation in the dark at ambient temperature. The AlphaLISA signal was read by a PerkinElmer EnVision plate reader with an ultrasensitive luminescence detector and 1536 Plate HTS AlphaScreen aperture (excitation of 680nm and emission of 615nm).
% is set by controls: 0 for no effect and ±100 for the full control effect.

Structure (SMILES)	activity change
COC(=O)C1=C(c2ccccc2)C[C@@H]2CC[C@H]1N2C(=O)N1CCCCC1	-19.1% (inactive)
Cc1cc(-c2ccc(N)c(C)c2)ccc1N	-12.1% (inactive)
Cn1cc(C(=O)OCC(=O)N2CCCC2)c2ccccc21	-12.4% (inactive)
COC(=O)C1=C(c2ccc(F)cc2OCc2ccccc2)C[C@@H]2CC[C@H]1N2C(=O)NCc1ccc(OC)c(OC)c1	-5.32% (inactive)
COC(=O)C1=C(c2ccc(F)cc2OCc2ccccc2)C[C@@H]2CC[C@H]1N2C(=O)NCc1ccc(Cl)cc1	-55.3% (active)
O=C(CCNS(=O)(=O)c1ccccc1)Nc1ccc(Cl)cc1C(=O)c1ccccc1	-63% (active)
CC(C)c1ccc(OCC(=O)N2CCN(C)CC2)c(Br)c1	9.25% (inactive)
COC(=O)C1=C(c2ccc(OCc3ccccc3)cc2)C[C@@H]2CC[C@H]1N2C(=O)NCc1ccc(Cl)cc1	4.2% (inactive)
CCOc1ccc(-c2cc(C)[n+](CCN(CC)CC)c(-c3ccc(OCC)cc3)c2)cc1	-82.5% (active)
Cc1cccc(N2C(=O)NC(=O)/C(=C\c3cnn(-c4ccccc4)c3)C2=O)c1	-60% (active)
COc1ccc(Br)cc1CNCCc1cccc(Cl)c1	-72.2% (active)
COC(=O)[C@@H]1C(OC(=O)c2ccccc2)CC2CCC1N2C (stereo not given in full)	-10.2% (inactive)
CCn1cc(CN2CCCC(C(=O)c3cccc(C(F)(F)F)c3)C2)cn1 (stereo not given)	10.1% (inactive)
COC(=O)C1=C(c2ccc(OCc3ccccc3)cc2)C[C@@H]2CC[C@H]1N2C(=O)NCc1cccc(F)c1	-12.8% (inactive)
CC(C)CN1Cc2cc(N3CCCCC3)ccc2-n2nncc2C1	-4.66% (inactive)
O=C1C2CCN(CC2)C1(CO)CO	-9.66% (inactive)
COc1ccc(C2C=C(C)Oc3c2c(=O)oc2ccccc32)cc1OC (stereo not given)	7.28% (inactive)
O=c1c2ccccc2[nH]c(=S)n1-c1cccc(Cl)c1	25.2% (inactive)
O=C(CN1CCCCC1)Nc1ccc(Br)cc1C(=O)c1ccccc1Cl	-8.15% (inactive)
O=c1c2ccccc2nc(CBr)n1-c1ccc(Cl)cc1	-7.74% (inactive)

Structure (SMILES)	activity change
c1ccc(N2Cc3ccccc3-n3nncc3C2)nc1	12.3% (inactive)
N#CC1=C(N)Oc2c(c(=O)oc3ccccc23)C1c1ccccc1OC(=O)c1cccs1 (stereo not given)	-86.1% (active)
CCCCCCCCCCCCn1ccc(=N)cc1	-100% (active)
C=C(C)C1(CCCC)C(=O)NC(=S)NC1=O	11.5% (inactive)
COc1ccc(-c2nc(CS(=O)CC(=O)N3CCC4(CC3)OCCO4)c(C)o2)cc1 (stereo not given)	-1.15% (inactive)
Cn1c(O)c(C(=Nc2ccc(F)cc2)c2ccccc2)c(=O)n(C)c1=O	3% (inactive)
Cc1ncoc1C(=O)NCC1=C(c2cccc3ccccc23)C[C@@H]2CC[C@H]1N2Cc1ccco1	-7.11% (inactive)
CCOC(=O)C1SC2(C(F)(F)C(F)F)CC1(O)c1c(c(OC)c3occc3c1OC)O2 (stereo not given)	0% (inactive)
CC=C(C)C(=O)OC1CCN2CC=C(COC(=O)C(O)(C(C)OC)C(C)(C)O)C12 (stereo not given)	12.9% (inactive)
O=C(CCC(=O)N1C[C@H]2C[C@@H](C1)c1cccc(=O)n1C2)NCc1ccccc1C(F)(F)F	-1.41% (inactive)
CC(C)(C)[C@]1(O)C[C@@H]2OC(=O)C[C@@]23C(=O)O[C@@H]2OC(=O)[C@H](O)[C@]213	-4.02% (inactive)
Clc1ccc2nc3c(c(-c4ccccc4)c2c1)CNCC3	-57% (active)
c1cc2c(c(NC3=NCCCS3)c1)CCCC2	-2.25% (inactive)
O=C1NCN(c2ccccc2)C12CCN(C(c1cccs1)c1nnnn1C1CCCCC1)CC2 (stereo not given)	-18.5% (inactive)
CN1CCN(C(=S)SCC(=O)Nc2ccc(Cl)cc2C(=O)c2ccccc2)CC1	-88% (active)
O=c1[nH]c2ccccc2n1C1CCN(C(c2ccccc2)c2nnnn2Cc2ccccc2)CC1 (stereo not given)	-56.7% (active)
CC1=C(C(=O)Nc2ccccc2)S(=O)(=O)CCO1	-86.7% (active)
O=C(c1ccccc1[N+](=O)[O-])N1CCC2(CC1)OCCO2	-4.53% (inactive)
O=c1c2ccccc2nc(-c2ccccc2)n1-c1ccccn1	17.2% (inactive)
CCC(=O)c1ccc(OCC(=O)N2CCN(CC(=O)Nc3ccc(C)cc3)CC2)cc1	14.3% (inactive)

Structure (SMILES)	activity change
CCC1(C)CC(CCNCc2ccc(N(C)C)cc2)(c2ccc(F)cc2)CCO1 (stereo not given)	-72.1% (active)
CC(c1ccccc1)(c1ccccc1)c1ccncc1	-63.6% (active)
CC12CCC3C(CCC4CC(=O)CCC43C)C1CC(=NO)C2=O (stereo not given)	-101% (active)
COC(=O)CN(CCCl)P1(=O)OCCCN1CCCl (stereo not given)	41.8% (inactive)
CCC/C(=N\O)c1c[nH]c2ccccc12	23.8% (inactive)
ClC(Cl)(Cl)c1ccccc1	-9.44% (inactive)
COc1ccccc1N=Nc1c(O)[nH]c(=S)[nH]c1=O	56.6% (inactive)
CC(=O)C1(O)CCC2C3CCC4=C(Cl)C(=O)CCC4(C)C3CCC21C (stereo not given)	-20.8% (inactive)
C[C@H]1CN([C@@H](C)CO)C(=O)CCCn2nncc2CO[C@H]1CN(C)C(=O)Oc1cccc2ccccc12	24.1% (inactive)
CCOC(=O)c1cccc(C2=C(CNC(=O)c3ccncc3)[C@H]3CC[C@@H](C2)N3Cc2ccccc2)c1	41.7% (inactive)
COc1ccc(-n2nnnc2C(c2cccc3ccccc23)N2CCC(n3c(=O)[nH]c4ccccc43)CC2)cc1 (stereo not given)	-8.75% (inactive)
Cc1ccc(-n2c(C)cc(/C=C3\C(=O)NC(=O)N(C)C3=O)c2C)cc1C	-4.58% (inactive)
S=C(NCCc1ccccc1)N1Cc2cc(N3CCOCC3)ccc2-n2nncc2C1	-27% (inactive)
O=C(c1cc2nc(-c3ccccc3)cc(-c3ccccc3)n2n1)N1CCC2(CC1)OCCO2	-87.9% (active)
CC(C)c1ccc(OCC(=O)N2CCCN(C)CC2)cc1	-17.5% (inactive)
CNP1(NC)=Nc2nn(-c3ccccc3)c(N)c2C(c2ccccc2)=N1	-24.6% (inactive)
O=P(OC1=CCCCC1)(c1ccccc1)c1ccccc1	-4.62% (inactive)
COc1ccc(CCn2c(O)c(C=NCCCn3ccnc3)c(=O)[nH]c2=O)cc1OC	43.4% (inactive)
COc1ccc(-c2nn(CCC#N)cc2C(=O)O)cc1	10.5% (inactive)
C[C@]12CCC3C(CC[C@H]4[C@H](O)[C@H](O)CC[C@]34C)C1CCC2=O (stereo not given in full)	8.07% (inactive)
